Screens as filed in PubChem BioAssay.
Only a selection was taken, and hits are over-represented in it overall.
AmpC detergent = inhibitors of E. coli AmpC beta-lactamase with detergent; AmpC hydrolysis of nitrocefin, absorbance 480 nm, 0.01% Triton; Potency, µM (top dose mostly 114 µM), for the others: at the highest dose activity change, negative = inhibition, actives largely listed as inhibitors; actives 0.041% (n = 370,000);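 further: potency means the concentration at half of the fitted maximal effect; 0% = no-compound wells and -100% = no-enzyme wells; nearly all actives have a fitted effect of over 25% in size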
Target sequence (P00811 whole entry, looked up): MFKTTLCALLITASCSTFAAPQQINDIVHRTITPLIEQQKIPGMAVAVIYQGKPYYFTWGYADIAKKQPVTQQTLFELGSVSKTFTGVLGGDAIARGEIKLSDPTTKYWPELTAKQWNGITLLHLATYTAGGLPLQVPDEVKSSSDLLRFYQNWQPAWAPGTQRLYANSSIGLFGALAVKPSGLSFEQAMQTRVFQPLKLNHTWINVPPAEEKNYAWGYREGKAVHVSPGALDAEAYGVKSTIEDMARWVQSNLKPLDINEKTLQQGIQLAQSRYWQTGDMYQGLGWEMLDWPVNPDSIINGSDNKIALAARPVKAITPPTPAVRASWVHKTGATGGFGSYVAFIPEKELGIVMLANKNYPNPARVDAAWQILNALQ
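AmpC (5.3 nM in the dispensed reagent) in 20 mM phosphate pH 7.0 with 0.01% (detergent screen) or 0.0001% Triton X-100 was preincubated with compounds for 15 min at room temperature. Nitrocefin was then added from an 800 uM solution, and hydrolysis was followed at 480 nm.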
CHX counter = affects cycloheximide protein synthesis inhibition readout, counter-screen | cell reporter, cycloheximide protein synthesis inhibition counterscreen | max response, % | actives 12% (n = 300,000) | AID 2314; in the data active means max response mostly above about 13%, no sharp cut-off; inactive means mostly below about 14%; further: read at 38.3 µM for the half of the compounds with a filed dose; 0% is about no effect
AmpC inh no detg = AmpC beta-lactamase inhibition without detergent; P00811; AmpC nitrocefin hydrolysis, absorbance 480 nm, 0.0001% Triton; Potency, µM (titrated, usually from 57.1 µM), for the others: at the top dose activity change, negative = inhibition, usual class: inhibitors; actives 0.52% (n = 330,000);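 further: potency means the concentration at half of the fitted maximal effect; plate controls were no compound for no effect and no enzyme for full effect; nearly all actives have a fitted effect of over 20% in size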
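20 mM phosphate pH 7.0 + 0.01% (detergent screen) or 0.0001% Triton X-100; 5.3 nM AmpC reagent; cpd preinc 15 min RT; nitrocefin (800 uM stock) to start; A480 q20 s × 4 min; Activity was normalised to no-enzyme and no-compound control wells.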
NS1 inh = blocks influenza NS1 protein function. Potency, µM (titrated, usually from 46.1 µM), for inactives: at the top dose activity, positive = more growth. actives 0.4% (n = 270,000). AID 2326; calls by dose curve; further: potency means the concentration at half of the fitted maximal effect; actives are rising curves; nearly all actives have a fitted effect of over 50% in size
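In this qHTS, NS1 from influenza A is expressed in budding yeast, where it slows growth. Cells are switched from glucose to 2% galactose medium (pH 6.0, -URA), treated with compound, and growth recovery is read at OD600.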
Shiga inhibitor = inhibitors of Shiga toxin in Vero cells; Vero cells, Shiga toxin protein synthesis inhibition reporter; inhibition, % at 38.7 µM; actives 9.2% (n = 290,000); AID 2315; in the data active means inhibition mostly above about 28%, no sharp cut-off; inactive means mostly below about 43%; further: 0% is about no effect
* hit, by the source's call; ? = inconclusive; nt = not tested or not shown; + = active, no number; ! = a repeat was not active; [ ] = remark or other dose. Unless noted, the call rests on the fitted dose curve; in most records, active means well fitted curve in the direction sought with a large enough effect; inconclusive means small, poorly fitted or top-dose-only effect, or another doubt; inactive means no such curve, though single readings can be large; an effect the other way counts as inactive or inconclusive.

SMILES	AmpC detergent	CHX counter	AmpC inh no detg	NS1 inh	Shiga inhibitor
CC1(C)CC(CCNC(=O)c2ccco2)CC(C)(C)N1	1%	-2	-2%	3%	-4
Cc1c(C(=O)Nc2cccc([N+](=O)[O-])c2)cnn1-c1ccccc1	-8%	47*	-30%	-17%	113*
CC(=O)Nc1nnc(SCc2cccc(F)c2)s1	2%	13	-9%	-9%	21*
Cc1cc(N2CCOCC2)nc2ccc(NC(=O)CCC(=O)N3CCN(c4cccc(C(F)(F)F)c4)CC3)cc12	0%	28*	169%	1%	67*
COc1cc(/C=N\NC(=O)OC(C)(C)C)ccc1OC(=O)c1ccco1	3%	19	-8%	nt	82*
COc1ccc(C(c2nnnn2C(C)C)N2CCN(C(=O)c3ccco3)CC2)cc1 (stereo not drawn)	-1%	-8	76%	-10%	-13
CCOC(=O)c1sc(NCc2ccco2)c(-c2nc3ccccc3s2)c1N	?	13	11µM*	1%	16
CSc1ccc(/C=C/C(=O)Nc2ccccc2)cc1	-8%	8	-37%	nt	16
O=C(O)c1ccc(N/N=C/C2=C(N3CCOCC3)C(=C\c3ccccc3)/CC2)cc1	-15%	38*	?	19%	74*
Cc1ccc(-c2cc(C3C4C=CCC(C)C4C(=O)N3Cc3ccccc3)ccc2F)cc1 (stereo not drawn)	nt	7	nt	nt	6
CN1CCN(C(=O)c2cc3cc(Cl)ccc3[nH]2)CC1	1%	12*!	-2%	4%	28
COc1cccc(/C=C/C(=O)OCC(=O)c2c[nH]c3ccccc23)c1OC	-6%	11*	-35%	0%	32
CSc1cccc(NC(=O)/C=C/c2ccco2)c1	-3%	55*	-57%	nt	110*
O=S(=O)(Nc1ccc(-c2ccc(N3CCCCCC3)nn2)cc1)c1ccc(C(F)(F)F)cc1	-3%	nt	nt	nt	nt
CSc1ccccc1C(=O)NCCCn1ccnc1	1%	-1	-7%	11%	-11
O=C(COc1ccc(F)cc1)Nc1ccc(S(=O)(=O)Nc2ncccn2)cc1	-9%	nt	-25%	nt	nt
CCN(CC)C(=S)Nc1cc(C(=O)OC)ccc1C(=O)OC	-14%	-4	-19%	-11%	13
Nc1cc(C(=O)N2CCN(c3ccc([N+](=O)[O-])cc3)CC2)ccc1N1CC2CC(C1)c1cccc(=O)n1C2 (stereo not drawn)	-1%	1	202%	5%	12
CC(C)c1ccc(OCc2ccc(C(=O)O)o2)cc1	-9%	35*	-22%	-44%	64*
Cc1[nH]c2ccccc2c1/C=N/NC(=O)C1CC1(c1ccccc1)c1ccccc1 (stereo not drawn)	0%	-4	11µM*	8%	-8
Fc1ccc(-n2nnc(-c3ccnc4ccccc34)n2)cc1	6%	40*	-11%	-3%	44*
COc1ccc(C(=O)NC(=S)NNC(=O)c2ccc(O)cc2)cc1[N+](=O)[O-]	6%	39*	-23%	?	86*
COc1ccccc1C(=O)Nc1ccc(CN2CCCCC2)cc1	2%	11*	-2%	-5%	10
COc1ccc2nc3oc(C(=O)NC4CCN(Cc5ccccc5)CC4)cc3cc2c1	-8%	17	-21%	-7%	31*
Cc1nc2ccccn2c1C(=O)Nc1ccc2c(c1)OCCO2	?	45*	-21%	0%	112*
SMILES	AmpC detergent	CHX counter	AmpC inh no detg	NS1 inh	Shiga inhibitor
N#Cc1ccccc1COC(=O)c1ccc2c(c1)OCCO2	-15%	nt	-24%	nt	nt
Cc1ncn(-c2ccccc2O)c1C	nt	nt	nt	0%	nt
COc1ccc(C(=O)N=c2nc3ccccn3s2)cc1	?	38*	-19%	-11%	74
O=C(Nc1cccc([N+](=O)[O-])c1)c1ccc2c(c1)OCCO2	-9%	41*	-20%	-17%	89*
COc1ccc(/C=N/NC(=O)Nc2nonc2N)cc1	-3%	48*	-23%	-4%	75*
COc1ccccc1C/C(N)=N/OC(=O)c1ccco1	2%	19*	-5%	-3%	56*
Cc1ccc(Nc2nc(-c3c(C)nc4ccccn34)cs2)cc1	-14%	-1	-34%	-34%	-11
Cc1[nH]c2ccccc2c1C(=O)C(=O)NC1CC(=O)N(c2ccc(F)cc2)C1 (stereo not drawn)	-5%	nt	-18%	nt	nt
COC(=O)c1cc2oc3ccccc3c2n1CC(=O)Nc1ccc(C)cc1Cl	27%	nt	nt	nt	nt
CN(C)CC(CN(C)C)c1ccccn1	nt	nt	nt	-3%	nt
CC1CCCC(NC(=O)COC(=O)c2ccc(Cl)nc2)C1C (stereo not drawn)	?	nt	-8%	nt	nt
COCCCN(C(=O)c1ccco1)c1nc(-c2ccc(OC)cc2)cs1	-2%	13*	18%	-33%	23
CS(=O)(=O)NN1C(=O)c2ccccc2NC1c1cc2ccccc2nc1Cl (stereo not drawn)	-13%	16*	-34%	10%	-8
CCn1c(C(=O)N2CCC(C(=O)N3CCN(c4cccc(C)c4C)CC3)CC2)cc2sccc21	2%	nt	nt	nt	nt
CN(C)S(=O)(=O)c1cccc(C(=O)Nc2ccc(Cl)cn2)c1	?	51*	-3%	-3%	50*
CC(=O)c1ccc(N2CCN(C(=O)CCS(=O)(=O)c3ccc4c(c3)NC(=O)CS4)CC2)cc1	7%	44*	17%	21%	55*
Cc1cc(N/N=C/c2ccc(Cl)cc2)nc(NCc2ccccc2)n1	-12%	12	-53%	-14%	-5
Cc1ccccc1N1CCN(C2CCCN(C(=O)c3ccsc3)C2)CC1 (stereo not drawn)	6%	9	55%	-3%	-14
O=C(NCCOc1ccccc1)c1cncc(Br)c1	-4%	45*	-29%	-7%	78*
O=C(N/N=C/c1ccc(-c2ccccc2Cl)o1)c1ccccc1	6%	32*	-42%	nt	69*
O=C(COc1ccc(F)cc1)Nc1nccs1	-11%	33*	-12%	-100%	51*
Cc1cccc(C)c1NC(=O)CNC(=O)c1c(-c2ccccc2)noc1C	-9%	nt	-7%	nt	nt
COc1cccc(NC(=O)COC(=O)CCC(=O)c2cccs2)c1	-15%	nt	-18%	nt	nt
Nc1c(C(=O)c2ccc(Cl)cc2)oc2ccccc12	?	32*	-25%	10%	65*
CCN(CC(=O)NCCCN1CCOCC1)S(=O)(=O)c1ccc(Cl)cc1	10%	-3	-2%	-19%	-11
CCOc1ccc(/C=N/NC(=O)c2cc(-c3ccco3)nc3ccccc23)cc1	-11%	47*	-35%	26%	103*
O=C(N=C1SC2CS(=O)(=O)CC2N1c1ccccc1C(F)(F)F)C1CCCO1 (stereo not drawn)	4%	-2	-4%	0%	-9
O=C(Cc1cccs1)N/N=C/C=C\c1ccccc1[N+](=O)[O-]	-2%	33*	-27%	nt	85*
NS(=O)(=O)c1cccc(NC(=O)COC(=O)/C(=C/c2cccs2)c2cccs2)c1	-8%	-2	-37%	12%	-11
